The supplement of paper PMC11417369
± gives the standard deviation of the averaged measurements. The full ranking holds about 25,000 sequences; the median of “ln(normalized median fluorescence intensity)” is about 8.6, and the highest 2% start at about 10. Shown is part of a subset that was picked to be rich in the highest values.

tested on: PfAP2-EXP AP2 domain (GST-tagged); test: gcPBM binding intensity (ln(normalized median fluorescence intensity)); higher = stronger DNA binding
Method in brief: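 Each value is the highest Masliner-normalised natural-log median intensity across replicate spots of either orientation of a probe. The probes were primer-extended double-stranded 36-bp intergenic genomic sequences on an Agilent 4 × 180k array, alongside negative controls, exposed for 1 h to GST-tagged P. falciparum DNA-binding domains expressed in E. coli. Bound protein was picked up with Alexa488 anti-GST antibody and scanned at 488 nm.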

Row | Sequence | gcPBM binding intensity (ln)
1 | AATATACAAAATATCACACATATAAAATAATATATA [CACACA_site6067] | 8.27 ± 0.5
2 | TATAAAATATAATTAGCACACATATATAAAATATAT [CACACA_site9355] | 8.21 ± 0.34
3 | TTGTTGATTGTTATTTATCATTAGATGTAAAATATG [CACACA_negctrl_site927] | 8.39 ± 0.3
4 | ATATATCTACATATATGTACATATATGTATATGTAT [XGTACX_site5432] | 8.41 ± 0.2
5 | AAGGTAAAATATAAGTGTACTTTTTCTTAATCTTCG [XGTACX_site514] | 8.31 ± 0.15
6 | TCATATGTTAAATGATGTACATTTAATATAAATAAA [XGTACX_site900] | 8.38 ± 0.15
7 | AAAAAAAAAACACACACATGCACATCATATTATATA [TGCATGCA_site133] | 8.72 ± 0.54
8 | AAAAAAAAAAAACATACACACATACATACATATATA [CACACA_site8222] | 8.48 ± 0.4
9 | ATTTTTTATGAAAATAAACACACGATTTATTATATA [CACACA_site1312] | 8.14 ± 0.33
10 | TACATATACATATACACACACACACCCAAATAAATA [CACACA_site1344] | 8.86 ± 0.51
11 | TTACGATTATACAAAAGTACATGTATTACACAATAT [XGTACX_site5138] | 8.6 ± 0.33
12 | ATTTAGAAATATATTTGTACATATATATATATATAT [XGTACX_site7129] | 10.2 ± 0.35
13 | TAAATACATAAATACACACACATATATTATATATAT [CACACA_site4310] | 8.62 ± 0.14
14 | TCTTTATTATTCGCCACACACATATATATATATATA [CACACA_site3077] | 10.2 ± 0.43
15 | AAAAATATAACCGTTACACACAAAATAATATGAGAA [CACACA_site3773] | 8.72 ± 0.43
16 | AAATTAATATATAAAAGTACCCATATATTTAATATA [XGTACX_site3551] | 8.21 ± 0.39
17 | AATACATACGGACACACACACACATATATATATATA [CACACA_site5884] | 10.3 ± 0.17
18 | TTTTTTTTTTTTTACACACCCAAATCACATACATAT [CACACA_site6089] | 8.59 ± 0.44
19 | TGAAAAATGTAATGCTCACACATATATATATATATA [CACACA_site5213] | 10.2 ± 0.32
20 | TACAAAAAAATAAAAAAAATTAAATAAATAAATATA [CACACA_negctrl_site45] | 8.17 ± 0.37
21 | AAAAGCACAAAAAATACACACACAAAAAATAAAAAA [CACACA_site8545] | 8.5 ± 0.57
22 | TCATAAAAAGGAATCTTTAAGATATTTTATAAGCTC [XGTACX_negctrl_site18] | 8.06 ± 0.5
23 | CACAAACACCCAAACACACACACACCGACATACATA [CACACA_site4410] | 8.41 ± 0.54

Row | Sequence | gcPBM binding intensity (ln)
24 | CGCATAAAGACAAGAACACACATATAGATTGTAGTA [CACACA_site3693] | 8.27 ± 0.49
25 | AAAAAAAAAAAAATCACACATATGTATTTATATATA [CACACA_site5790] | 8.21 ± 0.46
26 | ATTATATATAAACACACACACATGCATGCACATATA [CACACA_site4237] | 10 ± 0.26
27 | AAATTAAAATAATAATTCTACAAATTAATTTATCAT [XGTACX_negctrl_site44] | 7.97 ± 0.49
28 | ATCTTTCAATAATTCACACATATATATATATATATA [CACACA_site4598] | 10.2 ± 0.28
29 | ATATATATATATATATGTACATATATATATTATATT [XGTACX_site6303] | 10 ± 0.62
30 | TTTTATGATTGACACACACACAAAAAAAAAAAAAAA [CACACA_site7860] | 8.2 ± 0.43
31 | CAAAATAAAAAATTCACACACATATATATATATATA [CACACA_site2088] | 10.2 ± 0.38
32 | AAATATAAAAAAAATATATAATTTTTACATCGAATT [CACACA_negctrl_site544] | 8.24 ± 0.38
33 | TCTTTCTTATATTTATATAATTATATTTATTTTATA [GTGCAC_negctrl_site300] | 8.74 ± 0.38
34 | GAGGTCTTTTTTAATGTGCACATATATATATATATA | 10.3 ± 0.25
35 | TATACATGTATATATTGTACATATGTTTTTTTTACA [XGTACX_site3300] | 8.86 ± 0.57
36 | ATATATATATATATATGTACATATATTTATATTTAT [XGTACX_site6179] | 9.99 ± 0.42
37 | TACATTTAAAAAAAAACACACATATATATATATATA [CACACA_site2535] | 10.3 ± 0.33
38 | TGGATTTTGTATTAATGTACATATATATATATATAT [XGTACX_site4442] | 10.2 ± 0.51
39 | ATAACATTCAAAAAATGTACAAACATATGAATAAAT [XGTACX_site7013] | 8.62 ± 0.47
40 | ATGCTTCCTTAGGAATGTACACACATATATAATATG [XGTACX_site873] | 8.69 ± 0.35
41 | AAATAACAAATTTTTAAAATGTATATATATATATAT [TGCATGCA_negctrl_site219] | 10.2 ± 0.74
42 | AGTATATTAATATAATGTACAAACGTTTATTTTGTA [XGTACX_site5980] | 8.59 ± 0.42
43 | GTAAGAAACGGACACACACACATATATATATATATA [CACACA_site4593] | 10.2 ± 0.23
44 | ATTTTATTTATATACACACACATATATATATTATAT [CACACA_site822] | 8.77 ± 0.44
45 | TGCATATACGCAAGCACACATATATATATATATATA [CACACA_site1069] | 10.2 ± 0.51
